Several values for one entry are separate records, joined by “and”; a condition that tells them apart may be missing. Equal entries are not always repeated. Inconclusive results are not listed. Activity calls are given as the source filed them. Unless noted, the limit is not given here; nearly all actives have AC50 up to about 26 µM.

Test [1] can be described thus: kinase inhibitors against Plasmodium liver-stage infection, cell-based, known kinase inhibitor set, luminescence, hepatoma host viability (AID 624392; call rule not given here;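 also: infected cells incubated roughly two days before readout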). The conditions noted are these: Plasmodium liver stage in hepatoma cells, luciferase luminescence, concentration not given here; liver cell % of control: measured here: host liver cell viability; parasite % of control: stronger effect = lower value.

A short description of test [2]: growth inhibition of DIPG glioma cells, dose response, cell-based, SU-DIPG-XIII, MIPE4.0, CellTiter-Glo, qHTS (AID 1347061; cut-off not given, nearly all actives have AC50 up to about 37 µM;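 also: cells exposed to compound for 48 hours before readout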). The note with it: SU-DIPG-XIII viability, CellTiter-Glo ATP luminescence. (In general: ATP-based viability assays read luminescence as a measure of living cells.)
The nature of test [3]: growth inhibition of DIPG glioma cells, dose response, cell-based, JHH-DIPG-1, MIPE4.0, CellTiter-Glo, qHTS (AID 1347062; cut-off not given, nearly all actives have AC50 up to about 27 µM). The conditions noted are these: JHH-DIPG-1 viability, CellTiter-Glo ATP luminescence.
Test [4] can be described thus: growth inhibition of DIPG glioma cells, dose response, cell-based, SU-DIPG-IV, MIPE4.0, CellTiter-Glo, qHTS (AID 1347063; cut-off not given, nearly all actives have AC50 up to about 30 µM;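 also: compound exposure lasted 48 hours before the viability readout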). The conditions noted are these: SU-DIPG-IV viability, CellTiter-Glo ATP luminescence.
Test [5] is described as follows: SU-DIPG-VI glioma cell viability, MIPE4.0 library, CellTiter-Glo luminescence, qHTS (AID 1347066; cut-off not given, nearly all actives have AC50 up to about 30 µM;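 also: cells exposed to compound for 48 hours before readout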). The note with it: CellTiter-Glo ATP luminescence.
Test [6] in a line: SU-DIPG-XXV glioma cell viability, MIPE5.0 library, qHTS (AID 1347068; cut-off not given, nearly all actives have IC50 up to about 30 µM;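 as to IC50: cells exposed to compound for 48 hours before viability readout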). On the technique in general: Quantitative high-throughput screening tests each substance at several concentrations.
Test [7] can be described thus: viability loss in pontine glioma line – cell-based, SU-DIPG-XXV, MIPE5.0, CellTiter-Glo, qHTS, dose response (AID 1347065).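 Also: cells exposed to compound for 48 hours before ATP readout.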 The conditions noted are these: CellTiter-Glo ATP luminescence.
Test [8] in a line: JHH-DIPG-1 glioma cell viability, MIPE5.0 library, CellTiter-Glo luminescence, qHTS (AID 1347067).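 Also: cells exposed to compound for 48 hours before readout.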 The conditions noted are these: JHH-DIPG-1 glioma viability, CellTiter-Glo ATP luminescence.
Test [9] is described as follows: growth inhibition of DIPG glioma cells, dose response, cell-based, SU-DIPG-XIII, MIPE5.0, CellTiter-Glo, qHTS (AID 1347064; cut-off not given, nearly all actives have AC50 up to about 23 µM;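 as to AC50: cells exposed to compound for 48 hours before the viability read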). The note with it: SU-DIPG-XIII viability, CellTiter-Glo ATP luminescence.
The nature of test [10]: growth inhibition of DIPG glioma cells, dose response, cell-based, SU-DIPG-XVII, MIPE5.0, CellTiter-Glo, qHTS (AID 1347060).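 As to AC50: cells exposed to compound for 48 hours before viability readout.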 The conditions noted are these: SU-DIPG-XVII viability, CellTiter-Glo ATP luminescence.
Test [11] is described as follows: LFS_MB_1R medulloblastoma cell growth inhibition, synergistic combos for chromothripsis tumors, cisplatin or BGB combos (AID 1671452; in the data active = inhibition above about 80%;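 also: cells exposed for 96 hours before readout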). The note with it: LFS_MB_1R medulloblastoma cells, stronger effect = higher value.
Test [12] is described as follows: CRL2098 osteosarcoma cell growth inhibition, synergistic combos for chromothripsis tumors, BGB or cisplatin IC20 combos (AID 1671454; in the data active = inhibition above about 80%;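 also: cells exposed for 96 h before readout; 0% = vehicle DMSO and 100% = killing by high DMSO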). The conditions noted are these: CRL2098 osteosarcoma cells, drug combinations, stronger effect = higher value.
Test [13] is described as follows: HD-MB03 medulloblastoma cell growth inhibition, synergistic combos for chromothripsis tumors, BGB or cisplatin IC20 combos (AID 1671455; in the data active = inhibition above about 83%;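 also: 0% = vehicle DMSO and 100% = high DMSO as cytotoxic control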). The note with it: HD-MB03 medulloblastoma cells, stronger effect = higher value.
A short description of test [14]: UWB1.289 ovarian carcinoma cell growth inhibition, synergistic combos for chromothripsis tumors, BGB or cisplatin combos (AID 1671456; in the data active = inhibition above about 80%;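 also: cells exposed to compound for four days; 0% = vehicle DMSO and 100% = killing by high DMSO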). The note with it: UWB1.289 ovarian carcinoma cells, stronger effect = higher value.
Test [15] can be described thus: LFS_MB_2R medulloblastoma cell growth inhibition, synergistic combos for chromothripsis tumors, cisplatin combos (AID 1671457; in the data active = inhibition above about 80%;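 also: cells exposed to compound for four days before readout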). The conditions noted are these: LFS_MB_2R medulloblastoma cells, stronger effect = higher value.
Test [16] can be described thus: UWB1.289_BRCA1 ovarian cancer growth, cell-based, BGB or cisplatin combinations (AID 1671459; in the data active = inhibition above about 80%). The conditions noted are these: UWB1.289 BRCA1 ovarian carcinoma, drug combinations, stronger effect = higher value.
Test [17] can be described thus: human astrocyte viability loss, single and combined drugs, cytotoxicity control for chromothriptic childhood tumor combination screen, cell-based, BGB or cisplatin IC20 combos (AID 1671460; in the data active = inhibition above about 80%;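 also: cells exposed to compounds for 96 hours before viability readout; 0% = vehicle and 100% = killing control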). The note with it: Human astrocytes, drug combinations, stronger effect = higher value.
A short description of test [18]: growth inhibition of CRL1545 osteosarcoma cells, cell-based, cisplatin and BGB IC20 combos (AID 1671464; in the data active = inhibition above about 80%;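 also: cells exposed to compound for 96 hours before readout; 0% = vehicle DMSO and 100% = high DMSO killing control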). The conditions noted are these: stronger effect = higher value.
Setting [19] is: measured here: combination with cisplatin, at 0.5 µM.
[20] abbreviates: measured here: combination with cisplatin, at 5 µM.

Turning to `Oc1ccc(-c2nc(-c3ccc(F)cc3)c(-c3ccncc3)[nH]2)cc1`, in test [1], the liver cell % of control is 85.2% and 83.2% and 90.8%. Also, in [1], the parasite % of control is 14.8% (inactive) and 19.2% (inactive) and 29.9% (inactive). Besides, the half-maximal activity concentration (AC50) (in general, the midpoint of the concentration-response curve, whichever way the signal moves) in test [2] is 5.9 µM (active); in test [4], 23.5 µM (active). For the same molecule, the result in test [3], in [5] and in [6] was inactive.

Consider `O=S(=O)(NCCNC/C=C/c1ccc(Br)cc1)c1cccc2cnccc12`, for which the AC50 in [4] was 16.6 µM (active); in [7], 23.5 µM (active); in test [8], 16.6 µM (active). Besides, in test [6], the outcome was inactive.

With `CC(C)(Sc1ccc(CCN(CCCCC2CCCCC2)C(=O)NC2CCCCC2)cc1)C(=O)O`, the molecule was classed as inactive in [3], in test [5] and in test [6].

Regarding `N#C/C(=C\c1ccc(O)c(O)c1)C(=O)NCc1ccccc1`, the result in [3] and in [6] was inactive.

With `O=c1cc(N2CCOCC2)oc2c(-c3ccccc3)cccc12`, the molecule was called inactive in test [2], in [9] and in test [6]. In test [4], the AC50 was 2.64 µM (active).

As to `Oc1ccc(Nc2nc(-c3ccc(Cl)cc3)cs2)cc1`, the concentration at half-maximal activity (AC50) in test [7] was 5.9 µM (active).

Consider `COc1ccc(Nc2nccc(NCCO)n2)cc1`, for which the molecule was classed as inactive in test [2], in test [3], in test [4], in [9], in test [7] and in [5]. Moreover, the call in test [8] and in [6] was inactive.

For `Cc1ccccc1C(=O)c1ccc(Nc2ccc(Br)cc2N)cc1Cl`, the outcome in [2] was inactive. Further, the figures for the AC50 in test [9], in test [7] and in test [8] were 20.9 µM (active), 18.6 µM (active) and 23.5 µM (active), respectively. Further, in test [6], the IC50 (in general, the midpoint of a concentration-inhibition curve) is 23.5 µM (active).

Regarding `CN(CCOc1ccc(-c2ccc3c(c2)OCO3)cc1C(C)(C)C)CC(=O)O`, the AC50 in test [8] was 23.5 µM (active). The molecule was called inactive in test [6].

As for `COc1cc(SC)ccc1C(=O)N1CCC(Cc2ccccc2)CC1`, the molecule was called inactive in test [10], in test [9], in test [7] and in [6].

For `O=c1ncccn1[C@@H]1O[C@H](CO)[C@@H](O)[C@H]1O`, the call in [9], in [7] and in [6] was inactive. Also, the inhibition (as a rule, the drop in the measured response relative to a control, in per cent) is -27.9% (inactive) in [11] (at 0.5 µM); -35.3% in test [11] (measured here: combination with BGB IC40, at 0.05 µM); -51% in [11] (setting [19]); -58.9% in test [11] (setting [20]); -74.1% (inactive) in [12] (at 0.5 µM); -48.3% in [12] (measured here: combination with BGB at IC20, at 0.5 µM). The inhibition in test [12] (measured here: combination with cisplatin at IC20, at 0.5 µM) was -120%; in test [13] (at 0.5 µM), -21.4% (inactive); in test [13] (measured here: combo with BGB at IC20, at 0.5 µM), -26.7%; in [13] (measured here: combo with cisplatin at IC20, at 0.5 µM), -23%; in test [14] (at 0.5 µM), -19.3% (inactive); in test [14] (measured here: inhibition with BGB combination, at 0.05 µM) it was 1.76%. Besides, the inhibition was -40% in test [14] (measured here: inhibition with cisplatin combination, at 0.05 µM); -6.18% (inactive) in [15] (at 0.5 µM); -23.5% in test [15] (setting [19]); -12.7% in [15] (setting [20]); -30% in test [16] (BGB combination, concentration series, at 5 µM); -19.1% (inactive) in test [16] (at 0.5 µM). In addition, the inhibition in test [16] (cisplatin combination, concentration series, at 5 µM) was -22.8%; in [17] (at 0.5 µM) it was -3.28% (inactive); in test [17] (measured here: combo with BGB IC20, at 0.5 µM) it was -9.39%; in test [17] (measured here: combo with cisplatin IC20, at 0.5 µM), 1.77%; in test [18] (at 0.5 µM), -31.3% (inactive); in test [18] (measured here: with BGB IC20 combination, at 0.5 µM), -27.5%. The inhibition in [18] (measured here: with cisplatin IC20 combination, at 0.5 µM) is -35.4%; in test [18] (single agent, at 0.05 µM), -12.6%; in [18] (single agent, at 5 µM) it was -36.3%.

For the molecule `CC(C)N(CCC(=O)c1ccc2ccccc2c1)Cc1ccccc1`, the concentration at half-maximal activity (AC50) in test [10] was 7.42 µM (active); in test [9], 7.42 µM (active); in test [7] it was 6.61 µM (active); in [8], 4.17 µM (active).

As for `CNC(=O)[C@H]1O[C@@H](n2cnc3c(NCc4cccc(I)c4)nc(Cl)nc32)[C@H](O)[C@@H]1O`, the AC50 is 18.6 µM (active) in test [10], 16.6 µM (active) in test [9] and 23.5 µM (active) in test [8]. Besides, the molecule was classed as inactive in [6].

(Values after PubChem BioAssay.)
